# Compound activity: PubChem, National Center for Advancing Translational Sciences (NCATS)
# RXFP1 antag – antagonists of human relaxin receptor RXFP1; activity change, negative = inhibition, % at 57.5 µM; AID 1259400; HEK293-RXFP1, relaxin-stimulated cAMP HTRF, 30 min; active compounds read low; actives 0.59% (n = 350,000); Q9HBX9;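 active = activity change of -60% or lower, but not beyond a set lower limit; inconclusive = change between -60% and -40%, or beyond the set limit; inactive = change above -40%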
# KCNH2 3.1 inh – KCNH2 3.1 (human) potassium channel inhibition. U2OS KCNH2 3.1, thallium flux FluxOr; active compounds read low. activity change, % (tested at about 1.8 µM). actives 0.95% (n = 340,000);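 active = maximum activity change below -70%; inconclusive = maximum activity change from -70% to -50%; inactive = maximum activity change above -50%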;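 note: thallium influx rate constant from kinetic fluorescence after stimulation buffer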
#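 Channel expression came from 3.1 mutant virus (1.77 x 10^8 /mL) applied to suspended U2OS cells for 4 h. Flux was tracked with FluxOr dye plus Red40 quencher, and kinetic rate constants normalized to controls.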
# KCNH2 WT inh – blocks the wildtype human KCNH2 potassium channel. Q12809. U2OS, BacMam KCNH2, thallium flux FluxOr; active compounds read low. activity change, % at 1.84 µM. actives 0.37% (n = 340,000). AID 720551;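 active = maximum activity change below -70%; inconclusive = maximum activity change between -70% and -50%; inactive = maximum activity change above -50%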
# Target sequence (Q12809 whole entry, looked up): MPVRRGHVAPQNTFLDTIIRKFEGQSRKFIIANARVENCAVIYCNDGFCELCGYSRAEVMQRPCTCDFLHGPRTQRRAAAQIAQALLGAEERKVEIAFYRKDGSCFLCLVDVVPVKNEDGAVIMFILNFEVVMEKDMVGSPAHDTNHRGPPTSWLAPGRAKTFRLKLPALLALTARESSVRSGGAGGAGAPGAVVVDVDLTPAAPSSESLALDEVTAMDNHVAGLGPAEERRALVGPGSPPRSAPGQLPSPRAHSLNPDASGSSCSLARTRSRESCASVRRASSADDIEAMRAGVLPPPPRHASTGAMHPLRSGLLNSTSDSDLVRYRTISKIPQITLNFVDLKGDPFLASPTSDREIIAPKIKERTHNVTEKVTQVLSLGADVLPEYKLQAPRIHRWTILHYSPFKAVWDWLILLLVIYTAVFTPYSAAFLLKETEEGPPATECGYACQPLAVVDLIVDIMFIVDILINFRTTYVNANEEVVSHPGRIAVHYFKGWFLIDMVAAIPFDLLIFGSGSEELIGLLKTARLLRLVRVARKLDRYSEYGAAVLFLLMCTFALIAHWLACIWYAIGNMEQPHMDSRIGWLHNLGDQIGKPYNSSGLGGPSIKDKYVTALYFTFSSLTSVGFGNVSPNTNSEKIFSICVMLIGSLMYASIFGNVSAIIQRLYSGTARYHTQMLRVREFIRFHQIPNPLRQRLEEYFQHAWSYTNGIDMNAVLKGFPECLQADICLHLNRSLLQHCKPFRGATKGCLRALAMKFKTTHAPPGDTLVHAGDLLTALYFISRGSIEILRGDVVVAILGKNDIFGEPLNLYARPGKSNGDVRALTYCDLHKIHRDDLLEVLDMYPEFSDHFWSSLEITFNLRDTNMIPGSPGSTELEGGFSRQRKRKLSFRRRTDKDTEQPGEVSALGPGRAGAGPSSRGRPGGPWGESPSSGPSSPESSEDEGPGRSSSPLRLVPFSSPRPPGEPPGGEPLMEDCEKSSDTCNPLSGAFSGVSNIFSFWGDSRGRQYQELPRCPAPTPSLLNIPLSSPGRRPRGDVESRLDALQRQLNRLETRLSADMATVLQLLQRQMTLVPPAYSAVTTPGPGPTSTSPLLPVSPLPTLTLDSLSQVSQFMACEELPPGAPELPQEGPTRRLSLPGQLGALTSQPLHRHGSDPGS
#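 U2OS cells were transduced with wild-type KCNH2 virus (2.03 x 10^8 / mL) for 4 h at room temperature, then cultured overnight at 37 C. Thallium flux was read with FluxOr dye. Rate constants were normalized to DMSO controls.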
# RXFP1 agonist – activates the human relaxin receptor RXFP1; actives 0.3% (n = 370,000); Q9HBX9; AID 2676; HEK293T-RXFP1 cAMP TR-FRET, 30 min; response scale: percent of porcine relaxin response, buffer zero; Potency, µM (series often up to 57.5 µM), without a hit: at the highest dose activation, hits mostly activators; active = well fitted activation curve with a large enough effect; inconclusive = small, poorly fitted or top-dose-only effect; note: potency is the fitted concentration of half-maximal effect; nearly all actives have a fitted effect of over 60% in size
#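 Agonist response is measured as cAMP accumulation in an RXFP1-transfected HEK293T line under PDE4 inhibition. Values are scaled between buffer-only and 29 nM porcine relaxin, and EC50s come from standard Hill equation fits.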
# Akt phos inh – Akt phosphorylation inhibition; Neuro2A IGF-stimulated pAkt S473 HTRF, 20 min; active compounds read low; activity change, % for hits at 50 µM; actives 0.32% (n = 360,000); in the data active = activity change below about -80%; inconclusive = mostly about -51% to -80%
#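 Single-point screen (50 µM final compound) in Neuro2A cells stimulated 20 min with 6 nM IGF at 37 deg C. After lysis, Ser473-phosphorylated Akt read by HTRF (ex 330 nm, em 615/665 nm) as the 665/615 ratio.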
# Numbers without * were called inactive; i = inactive; u = inconclusive; x = not tested or not shown; + = active, no number; ! = repeats disagree. A selection: hits, their analogues and other compounds. The true share with any hit is near 1.7%. % is set by controls: 0 for no effect and ±100 for the full control effect.
SMILES,RXFP1 antag,KCNH2 3.1 inh,KCNH2 WT inh,RXFP1 agonist,Akt phos inh
C=C(C)C(=O)Oc1ccc(N=Nc2ccc(C)cc2)ccc1=O,-69.9*,4.3,-11.6,x,i
Cc1cc(OC(C)C(=O)N(Cc2ccc(N(C)C)cc2)Cc2ccco2)ccc1Cl (stereo not drawn),-15.5,x,x,-2.6%,x
NC(=O)c1cccc(N=Cc2cc(Cl)cc(Cl)c2O)c1,-20.7,-2.0,9.2,-0.9%,i
Cc1ccc2[nH]c(-c3cccc(F)c3)cc(=O)c2c1,x,-6.0,-7.7,5.1%,i
O=C(/C(=C/c1ccccc1)n1cncn1)c1ccc(Cl)cc1Cl,u,2.3,1.1,-0.1%,i
Cn1ccc2c(N3CCCCCC3)cc3c(c21)C1CCC3O1 (stereo not drawn),x,x,x,x,i
Cc1cc(C)nc(N/N=C/c2ccccc2)n1,-1.5,5.1,-7.4,0.7%,i
COc1cc(C(=O)Nc2cccc(-c3nnc(-c4ccco4)o3)c2)ccc1OC(C)=O,-65.0*,-12.8,-10.5,4.5%,i
CN1CCN(C(=O)c2cnn(-c3ccccc3)c2NC(=O)c2ccccc2)CC1,-8.2,-7.9,3.9,-1.9%,i
CCCCOP(=O)(c1ccc(N(C)C)cc1)C(Nc1ccccc1)c1ccccc1 (stereo not drawn),x,-95.3*,-4.4,-0.5%,i
COc1cc(-c2cn[nH]c2N)cc(OC)c1OC,-4.9,-78.7*,-7.3,2.5%,i
COc1ccccc1-n1cnc2cc(C(=O)NC3CCCC3)ccc21,13.3,-90.6*,-14.0,-2.7%,i
Cc1ccc(CNC(=O)C2c3ccccc3C(=O)N(C)C2c2c[nH]c3ccccc23)o1 (stereo not drawn),-0.2,27.7,8.0,1.6%,i
Cc1nn(C)c(Cl)c1CN1CCC(CO)(CCOc2ccccc2)CC1,-6.1,-14.0,10.8,2.8%,i
O=C(N/N=C/c1ccc(O)c(O)c1O)/C(=C/c1ccc([N+](=O)[O-])cc1)NC(=O)c1ccccc1,-71.3*,-12.9,5.6,-0.2%,i
CCOC(=O)Cn1c(=O)c(-c2cc(Br)ccc2N)nc2ccccc21,-4.6,-39.5,-241.8*,7.6%,i
C[C@H](NC(=O)N1CCn2c1nc1ccccc12)C(=O)NC1CCCCC1,18.5,11.5,0.9,3.0%,i
Clc1ccc(/C=C/c2nc(Cl)c(-c3ccc(Cl)cc3)c(Cl)n2)cc1,13.2,-0.2,-0.3,0.1%,i
S=c1[nH]nc(-c2cccs2)n1/N=C/c1cn(-c2ccccc2)nc1-c1cccs1,-83.1*,11.9,3.5,1.5%,i
COc1ccc(S(=O)(=O)N2CCC(C(=O)Nc3ccccc3C)CC2)c2cccnc12,4.4,5.9,0.0,-0.5%,i
CCC1S/C(=C(\C#N)C(=O)NCc2ccco2)N(c2ccc(Br)cc2)C1=O (stereo not drawn),-14.9,12.0,0.1,2.3%,-107.5%*
OC(COC(c1ccc(Cl)cc1)c1ccc(Cl)cc1)CN1CCN(c2ccccn2)CC1 (stereo not drawn),-10.2,-98.8*,+,-0.5%,i
COc1cccc(NC(=O)Cn2c3ccc(OC)cc3c3nc4n(c(=O)c32)CCS4)c1,4.3,7.4,17.8,10µM*,i
COc1ccc(N(CC(=O)N2CCN(Cc3ccc4c(c3)OCO4)CC2)S(=O)(=O)c2ccc(F)cc2)cc1,-3.6,-86.1*,-44.0,0.5%,i
NS(=O)(=O)c1ccc(CCNc2ncnc3c2cnn3-c2cccc(Cl)c2)cc1,-84.4*,x,x,3.3%,x
SMILES,RXFP1 antag,KCNH2 3.1 inh,KCNH2 WT inh,RXFP1 agonist,Akt phos inh
O=C(CCNc1cccc(Cl)c1)c1cccs1,2.9,-70.1*,-1.1,2.1%,i
Cc1cc(NC(=O)CCC(=O)N(c2ccccc2)C(C(=O)NC2CCCC2)c2cccs2)no1 (stereo not drawn),7.4,-185.7*,4.3,-1.7%,i
O=C(/C=C/NCc1cccnc1)C(F)(F)C(F)(F)F,-15.9,-3.8,-7.8,-0.1%,i
O=C(Nc1ccn(CCCN2CCN(c3ncccn3)CC2)c(=O)n1)OCc1ccccc1,-4.5,-2.4,-73.7*,x,i
CS(=O)(=O)N(CC(=O)Nc1ccc2c(c1)OCO2)Cc1ccccc1,11.5,1.7,-2.0,-0.3%,i
O=C(CN1C(=O)CSc2ccc(S(=O)(=O)N3CCOCC3)cc21)NCc1c(F)cccc1Cl,-2.5,-0.8,-0.6,x,i
O=C(Nc1cccc(S(=O)(=O)N2CCCCC2)c1)C1CCC1,-2.1,-91.7*,88.2,2.1%,i
CCC(Nc1ccc(OC)cc1)C(=O)N/N=C/c1ccc([N+](=O)[O-])cc1 (stereo not drawn),-2.3,-4.2,-7.0,-1.1%,i
CCN(CC(=O)Nc1ccc(OC(F)F)cc1)C1CCCCC1,-2.0,-92.0*,-8.2,2.0%,i
CN(/N=C/c1cc(Br)cc(Br)c1O)c1cccc(C(F)(F)F)n1,-14.5,6.6,7.9,-0.3%,i
Cc1cccc(N2C(=O)C(O)=C(C(=O)c3cccs3)C2c2ccc(F)cc2)n1 (stereo not drawn),2.2,-21.3,-226.8*,u,i
CC(C)(C)OC(=O)N[C@@H](Cc1ccccc1)c1nnc(S(=O)(=O)Cc2cccc(F)c2)o1,-119.0*,-13.3,2.3,0.6%,i
CCOc1ccc(/C=C(\C#N)C(=O)c2c(C)[nH]c3ccccc23)cc1OC,-62.6*,-0.6,-6.2,2.1%,i
COc1cccc(C2c3c(-c4ccccc4O)n[nH]c3C(=O)N2Cc2ccco2)c1 (stereo not drawn),-4.6,-18.8,-4.4,4.7%,i
Cc1cc(C)cc(NC(=O)C(OC(=O)c2ccc(NC(=O)CC#N)cc2)c2ccccc2)c1 (stereo not drawn),-20.4,-24.1,-26.5,2.2%,i
Cc1cc(-c2ccccc2)nc(N/N=C/c2ccc(O)cc2)n1,-77.3*,11.2,2.2,-1.6%,i
Cc1ccc(C(=O)O)cc1NC(=O)c1cccs1,-2.4,-5.5,5.6,-0.4%,i
Clc1ccc(CN2C3=NCCCN3c3ccccc32)c(Cl)c1,-7.5,-93.8*,-1.2,-0.1%,i
Cc1[nH]ncc1Nc1c(C(C)C)cccc1C(C)C,x,x,x,x,i
Cc1ccc(C(=O)NC2CCCCCC2)o1,-2.1,11.0,5.8,0.0%,-139.5%*
CCn1ccnc1CN(C)Cc1nc(-c2ccccc2)no1,2.3,-8.1,-2.3,-2.5%,i
Cc1ccccc1CS(=O)(=O)c1nnc([C@H](CC(C)C)NC(=O)OC(C)(C)C)o1,-26.5,-3.4,-24.3,0.4%,i
CCN(CC)c1ccc2cc(-c3nnc(-c4ccncc4)o3)c(=O)oc2c1,3.6,u,-93.3*,0.2%,i
COc1ccc(CCC(=O)NCc2ccc3c(c2)CCN3C(=O)c2ccccc2)cc1,-20.6,x,x,1.2%,x
Cc1ccc(C(=O)NC2CC3CCCC(C2)N3Cc2ccccc2)cc1 (stereo not drawn),-10.7,-4.1,18.4,-1.2%,i
